Source: PubChem BioAssay (NCI)
This is part of a sample that, as a whole, favours compounds with a hit. Of some 83,000 tested, about 20% had one in any assay.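 Compound tested at a single concentration for 48 hours in 96-well plates; a percent growth value below 10 was scored as active.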 A number with no mark means an inactive call. Calls of active or inactive are those of the source.

Experiments:
Assay in all cases: NCI-60 one-dose screen, 48 h (100 = growth as untreated, 0 = no growth, -100 = all killed)
Details in all cases: 10 µM unless noted
NCI-H23 lung = tested on: NCI-H23 lung
NCI-H226 lung = tested on: NCI-H226 lung
NCI-H322M lung = tested on: NCI-H322M lung
HOP-62 NSCLC = tested on: HOP-62 NSCLC
NCI-H460 lung = tested on: NCI-H460 lung
HOP-92 NSCLC = tested on: HOP-92 NSCLC
NCI-H522 lung = tested on: NCI-H522 lung
A549/ATCC NSCLC = tested on: A549/ATCC NSCLC
786-0 renal = tested on: 786-0 renal
COLO 205 colon = tested on: COLO 205 colon
DU-145 prostate = tested on: DU-145 prostate
K-562 leukemia = tested on: K-562 leukemia
MALME-3M melanoma = tested on: MALME-3M melanoma
MDA-MB-231 breast = tested on: MDA-MB-231 breast
RXF 393 renal = tested on: RXF 393 renal
SF-268 CNS = tested on: SF-268 CNS
SF-295 CNS = tested on: SF-295 CNS
SF-539 CNS = tested on: SF-539 CNS
UACC-257 melanoma = tested on: UACC-257 melanoma
M14 melanoma = tested on: M14 melanoma

SMILES | growth (NCI-H23 lung) | growth (NCI-H226 lung) | growth (NCI-H322M lung) | growth (HOP-62 NSCLC) | growth (NCI-H460 lung) | growth (HOP-92 NSCLC) | growth (NCI-H522 lung) | growth (A549/ATCC NSCLC) | growth (786-0 renal) | growth (COLO 205 colon) | growth (DU-145 prostate) | growth (K-562 leukemia) | growth (MALME-3M melanoma) | growth (MDA-MB-231 breast) | growth (RXF 393 renal) | growth (SF-268 CNS) | growth (SF-295 CNS) | growth (SF-539 CNS) | growth (UACC-257 melanoma) | growth (M14 melanoma)
Cn1cc(-c2csc(-c3c[nH]c4ccc(F)cc34)n2)c2cnccc21 | 49.3% | 52% | 15.4% | -55.1% (active) | -54.3% (active) | -47% (active) | -78.5% (active) | 5.33% (active) | -94.5% (active) | -93.2% (active) | -19.6% (active) | -55.4% (active) | -94.9% (active) | -66.7% (active) | -90.8% (active) | -25.4% (active) | -75.4% (active) | -93.7% (active) | -68.6% (active) | -87% (active)
O=C(/C=C/c1ccc([N+](=O)[O-])cc1)c1ccccc1 | 93.2% | 85% | 102% | 83% | 105% | 75.9% | 70.4% | 83.3% | 89.1% | 87.2% | 97.3% | 44.1% | 107% | 102% | 91.1% | 92% | 93.4% | 92.3% | 89.1% | 92.2%
CCCCC(NC(=O)CN1C(=O)/C(=C/C(C)=C/c2ccccc2)SC1=S)C(=O)O (stereo not given) | 94.8% | 93.9% | 103% | 93% | 102% | 62.8% | 93.8% | 98.5% | 104% | 119% | 111% | 107% | 91.8% | 92.7% | 105% | 100% | 95% | 101% | 104% | 96.6%
COc1ccc(C/C(C)=C(/c2ccc(OCCN3CCCCCC3)cc2)c2ccc(OC(=O)c3ccccc3)cc2)cc1 | 109% | 110% | 102% | 91.3% | 110% | 105% | 75.6% | 97.5% | 96.8% | 113% | 114% | 89.7% | 104% | 104% | 124% | 106% | 96.1% | 96.8% | 100% | 95.3%
c1ccc(Cc2cccc[n+]2C(c2ccccc2)c2ccccc2)cc1 | 38.2% | 74.7% | 77.9% | 72% | 66.3% | 32.5% | 10.2% | 58.5% | 85.6% | 24.4% | 68.9% | 33% | 23% | 68.2% | 93.3% | 64.9% | 73.6% | 56.6% | 7.44% (active) | 59.8%
Nc1nc(Nc2cccnc2)sc1C(=O)c1ccccc1F | 37.9% | 24.4% | 54.7% | 21.2% | 21.7% | 51.8% | 71.4% | 27% | 18.2% | 20.5% | 17.8% | 66.5% | 157% | 83.1% | -42% (active) | 20.8% | 34.9% | -3.32% (active) | 72.9% | 59.2%
Nc1ccc(-c2nc3ccc4[nH]ncc4c3c3c2CCCC3)cc1F | 19.7% | 42.2% | 41.3% | 23.1% | 24.8% | 55.4% | 22.5% | 11.7% | 37% | 12.4% | 38.6% | 30.2% | 28.3% | 37.6% | -13% (active) | 39.9% | 37.8% | 24.5% | 26.6% | 24.9%
COc1ccc(C(=O)N/N=C/c2ccc(O)cc2O)cc1Nc1ccnc(C(F)(F)F)c1 | 32.1% | 45% | 30.9% | 11.8% | 24.7% | 51.8% | 36.2% | 53.3% | 3.75% (active) | 37.1% | 48.1% | 26.6% | 9.52% (active) | 51.6% | 49% | 49.9% | 22.7% | 10.3% | 33.1% | 2.43% (active)
